In PubChem BioAssay (NCI):
The panel holds about 83,000 compounds, 20% with a hit somewhere; the sample as a whole holds those more often.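 Negative percent growth values reflect cell death: -40 means 40% of the cells present at the start died, and -100 means all died.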 Unmarked numbers belong to inactive results. Calls of active or inactive are those of the source. How the source made its calls: active means growth percent below 10; inactive means the rest.

tested on: HL-60(TB) leukemia; test: NCI-60 one-dose screen, 48 h (100 = growth as untreated, 0 = no growth, -100 = all killed); conditions: 10 µM unless noted

Structure (SMILES) | growth
CC[C@@]1(OC(=O)CN(C)C)C(=O)OCc2c1cc1n(c2=O)Cc2cc3c(N)cccc3nc2-1 | -2.25% (active)
Cc1[nH]c(-c2cc(N)ccc2Cl)c2c1C(=O)CCCC2 | -14.4% (active)
CCOc1ccc(/C=N/Nc2cc(C)nc3ccc(Br)cc23)cc1 | 53.3%
COc1ccc(-c2oc3cc(O)c(OC)c(O)c3c(=O)c2OC)cc1O | -8.34% (active)
Cc1cc(-c2ccc(N=Nc3c(C)nn(-c4ccc(S(=O)(=O)O)cc4)c3O)c(C)c2)ccc1N=Nc1ccc(O)c(C(=O)O)c1 | 99%
O=C(CCC(=O)c1nc2ncccc2[nH]1)NN1C(=O)CSC1c1ccc(Cl)cc1 (stereo not given) | 99.6%
COc1ccc(Cl)cc1C(=O)Nc1nc2ccc(Cl)cc2s1 | 103%
COC(=O)Nc1nc2ccc(C(=O)c3cccs3)cc2[nH]1 | -45.1% (active)
Cc1ccc(S(=O)(=O)Nc2cc(Sc3ccccc3)c(O)c3ccccc23)cc1 | -31.2% (active)
CCCn1nc(C(=O)N2CCCCC2)c2c1CCC(N1CCC(c3ccncc3)CC1)C2 (stereo not given) | 96.6%
COc1cc2c(cc1OC)-c1ccc3cc4c(cc3c1N(CCN1CCCC1)C2)OCO4 | -39.7% (active)
CCCCCCCCCCCCC1CCC(=O)O1 (stereo not given) | 88.1%
CCCOC(=O)N[C@H]1CCc2c(Cl)c(OC)c(OC)c(OC)c2-c2ccc(SC)c(=O)cc21 | -36% (active)
COc1ccc(Cl)cc1Nc1nc(C(F)(F)F)ccc1C(=O)N/N=C/c1cccnc1 | 21.8%
COc1ccc(-c2ccc3ncc4c(c3c2)n(-c2ccc(N3CCNCC3)c(C(F)(F)F)c2)c(=O)n4C)cn1 | -65.4% (active)
FC(F)(F)c1cccc([Si](F)(c2cccc(C(F)(F)F)c2)c2cccc(C(F)(F)F)c2)c1 | 80.5%
CCN(CC)CCNc1c(C)cc(CO)c(Cl)c1C | 107%
CCCCOC(=O)c1ccc(NC(=O)C(C)N2CCOCC2)cc1 (stereo not given) | 82%
COc1ccc(C2[C@@H](Cl)C(=O)N2c2cc(OC)c(OC)c(OC)c2)cc1Cl (stereo not given in full) | -30.3% (active)
Fc1ccc(/C=C/[C@@H]2C[C@@H](F)CCO2)cc1 | 56.1%

Structure (SMILES) | growth
CCCCCCC/C=N/NC(=O)c1ccc(-n2cc(-c3ccccc3)nn2)cc1 | 95.2%
N/C(=N\O)c1ncc(-c2ccc(C(F)(F)F)cc2)c(NC2CCCCCC2)n1 | -58.8% [100 µM] (active)
O=C(N/N=C\c1ccc(Cl)cc1)C(=O)N/N=C\c1ccc(Cl)cc1 | 108%
CCOS(=O)(=O)c1ccc([N+](=O)[O-])cc1 | 95.9%
Cc1[nH]n(C(=O)c2ccncc2)c(=O)c1N=Nc1ccc(O)c(C(=O)O)c1 | 53.4%
COc1cc2c(c(OC)c1OC)-c1ccc(SC)c(=O)cc1[C@@H](NC1OC(CO)C(O)C(O)C1O)CC2 (stereo not given in full) | -38.6% (active)
CC(C)=CC(=O)OC(=O)C=C(C)C | 104%
COc1cc(C(=O)c2c(-c3ccccc3)oc3ccccc23)cc(OC)c1O | 5.07% (active)
CCCCCCCN(CCCCCCC)C(=N)c1ccc(OC)c2ccccc12 | -66.4% (active)
O=C1/C(=C/c2cn(-c3ccccc3)nc2-c2ccccc2)SC(=S)N1C1CCCCC1 | 116%
Nc1ncc(-c2cnn(C3CCNCC3)c2)cc1-c1nc2ccccc2o1 | -55.5% (active)
CN(C)C(=S)NN=C(c1ccccn1)c1ccccn1 | -27.5% (active)
CCCCCCc1nc2nc(Cl)c(Cl)nc2[nH]1 | 39.6%
CN(C)c1ccc2c(c1)OC(N)=C(C#N)C2c1ccc2c(c1)CCCN2C (stereo not given) | 5.46% (active)
COc1ccccc1N1CCCCC1 | 101%
CCN(CC)CCCC(C)Nc1ccc2ccc(Cl)cc2n1 (stereo not given) | 101%
CCn1cc(C(=O)NNC(=S)Nc2ccc(C)cc2)c(=O)c2ccc(C)nc21 | 94.5%
Cc1cc(C(=O)CCCC(=O)c2cc(C)c(O)c(C)c2)cc(C)c1O | 84.6%
Cn1cc(-c2noc(-c3cn(C)c4ncc(F)cc34)n2)c2cc(Br)ccc21 | 93.8%
COc1ccc(CCN2COc3c([C@@H](C)CCC=C(C)C)ccc(C)c3C2)cc1OC | 29.1%
